Screens: PubChem BioAssay, several laboratories
An excerpt weighted towards active compounds, which were near 2% of everything screened.
TLR9-MyD88 block: inhibitors of human TLR9-MyD88 binding; Q9NR96+Q99836; CHO BLA complementation TLR9-MyD88, CCF4 FRET ratio; inhibition, % at 4.98 µM; hit rate 0.21% among 340,000;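 active = inhibition above the mean over all tested compounds plus 3 SD, cut at about 21% in these data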
NOD2-RIPK2 inh: inhibitors of human NOD2-RIPK2 interaction | O43353 | CHO BLA complementation NOD2-RIPK2, CCF4 ratio | inhibition, % at 4.98 µM | hit rate 0.38% among 360,000; in the data active = inhibition above about 21%
Beta2AR agonist: agonists of human beta-2 adrenergic receptor inducing internalization. Am2.2-beta2AR cells, FAP receptor internalization, flow cytometry. P07550. response, % (concentration not given with the values). hit rate 0.43% among 340,000. AID 504454;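 active = response above a set limit, near 3 SD of response in nonfluorescent compounds, cut at about 42% in these data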
ABHD5-PLIN5 inh: blocks binding of human ABHD5 to perilipin-5 | Q00G26+Q8WTS1 | Split G. princeps luciferase complementation, luminescence, 4 h | AID 602281 | hit rate 0.78% among 360,000 | inhibition, % at 4 µM;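 active = inhibition above the mean inhibition across every tested compound plus 3 SD, cut at about 22% in these data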
Target sequence (Q00G26 whole entry, looked up): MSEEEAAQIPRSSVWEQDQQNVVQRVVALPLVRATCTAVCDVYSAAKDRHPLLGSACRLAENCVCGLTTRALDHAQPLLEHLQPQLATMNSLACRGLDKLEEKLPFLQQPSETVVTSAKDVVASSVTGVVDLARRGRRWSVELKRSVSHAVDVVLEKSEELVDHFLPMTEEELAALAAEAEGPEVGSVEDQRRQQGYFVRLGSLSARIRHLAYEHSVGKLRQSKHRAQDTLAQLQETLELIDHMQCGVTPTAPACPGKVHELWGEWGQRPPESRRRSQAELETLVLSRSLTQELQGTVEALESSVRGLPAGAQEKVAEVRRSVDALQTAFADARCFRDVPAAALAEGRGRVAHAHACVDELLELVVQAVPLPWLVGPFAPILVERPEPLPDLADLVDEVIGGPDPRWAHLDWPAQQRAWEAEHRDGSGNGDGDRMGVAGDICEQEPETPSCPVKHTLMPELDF
Target sequence (Q8WTS1 whole entry, looked up): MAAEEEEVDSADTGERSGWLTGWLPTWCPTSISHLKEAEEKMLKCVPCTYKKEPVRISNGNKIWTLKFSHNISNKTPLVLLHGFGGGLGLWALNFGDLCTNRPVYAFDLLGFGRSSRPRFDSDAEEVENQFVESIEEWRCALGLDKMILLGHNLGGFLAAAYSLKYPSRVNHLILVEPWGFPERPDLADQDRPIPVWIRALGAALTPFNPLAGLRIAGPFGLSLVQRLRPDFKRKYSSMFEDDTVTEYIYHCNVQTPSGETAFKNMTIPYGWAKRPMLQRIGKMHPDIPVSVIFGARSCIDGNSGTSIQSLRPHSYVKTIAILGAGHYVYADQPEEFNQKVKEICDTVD
Exocytosis inh: blocks lytic granule exocytosis | TALL-104 LAMP-1 surface exposure, flow cytometry; cells stimulated with thapsigargin and PMA | inhibition, % at 10 µM | hit rate 0.66% among 360,000 | AID 651702;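 active = inhibition above about 55%, limit read from the data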
TLR4 MyD88 comp: inhibitors of human TLR4-MyD88 binding. O00206+Q99836. HeLa CL3-4 TLR4/MyD88 BLA complementation, FRET ratio. AID 861. inhibition, % at 8.4 µM. hit rate 0.18% among 200,000; in the data active = inhibition above about 25%
Granule exo CP1: blocks lytic granule exocytosis | shares compounds with Exocytosis inh | TALL-104 cells, LAMP-1 externalization, flow cytometry; stimulated with PMA plus thapsigargin | inhibition, % at 10 µM | hit rate 11% among 1,500 | AID 651954; in the data active = inhibition above about 60%
A number is an active result.

How did CCc1nc2ccc(C(=O)N(C)Cc3ccco3)cn2c1N(C)CCCc1ccccc1 do in these assays?
NOD2-RIPK2 inh: inactive; ABHD5-PLIN5 inh: inactive; Exocytosis inh: inactive

Results for O=C(COC(=O)CC1CC2CCC1C2)NCc1ccc(Cl)cc1 (configuration not stated) ?
TLR9-MyD88 block: inactive; NOD2-RIPK2 inh: inactive; Beta2AR agonist: inactive; ABHD5-PLIN5 inh: inactive; Exocytosis inh: 63.2; Granule exo CP1: inactive

What do the screens show for `COc1ccc(Oc2nc(-c3cccnc3)nc3ccccc23)cc1`?
TLR9-MyD88 block: inactive; NOD2-RIPK2 inh: inactive; Beta2AR agonist: inactive; ABHD5-PLIN5 inh: inactive; Exocytosis inh: 88; Granule exo CP1: inactive

How did O=C(NCc1ccccc1Cl)c1ccncc1 do in these assays?
TLR9-MyD88 block: inactive; NOD2-RIPK2 inh: inactive; Beta2AR agonist: inactive; ABHD5-PLIN5 inh: inactive; Exocytosis inh: 66; Granule exo CP1: inactive

What do the screens show for `Cn1c(=O)c2c(nc(N3CCN(c4ccccc4)CC3)n2CCCc2ccccc2)n(C)c1=O`?
TLR9-MyD88 block: inactive; NOD2-RIPK2 inh: inactive; Beta2AR agonist: inactive; ABHD5-PLIN5 inh: inactive; Exocytosis inh: 74; TLR4 MyD88 comp: inactive; Granule exo CP1: inactive

What do the screens show for `CCCCn1cnc2c(c(-c3ccccc3)c(-c3ccccc3)n2Cc2ccco2)c1=N`?
NOD2-RIPK2 inh: inactive; Beta2AR agonist: inactive; ABHD5-PLIN5 inh: inactive; Exocytosis inh: 64; Granule exo CP1: inactive

How did COc1ccc(CN(C)CC2CCCN(CCc3ccc(F)cc3)C2)cc1OC (configuration not stated) do in these assays?
TLR9-MyD88 block: inactive; NOD2-RIPK2 inh: inactive; Beta2AR agonist: inactive; ABHD5-PLIN5 inh: inactive; Exocytosis inh: 60; Granule exo CP1: inactive

How did Cc1ccc(C)c(-c2cc(C(=O)Nc3cccnc3)c3ccccc3n2)c1 do in these assays?
TLR9-MyD88 block: inactive; NOD2-RIPK2 inh: inactive; Beta2AR agonist: inactive; ABHD5-PLIN5 inh: inactive; Exocytosis inh: inactive

What do the screens show for `COc1ccc(S(=O)(=O)N2CCCCC2c2cc(C(=O)NCc3cccnc3)no2)cc1` (configuration not stated)?
NOD2-RIPK2 inh: inactive; ABHD5-PLIN5 inh: inactive; Exocytosis inh: inactive

What do the screens show for `COc1cc(/C=C(/C#N)c2nc3ccccc3[nH]2)ccc1OCc1ccc(C(=O)O)o1`?
TLR9-MyD88 block: inactive; NOD2-RIPK2 inh: inactive; Beta2AR agonist: inactive; ABHD5-PLIN5 inh: inactive; Exocytosis inh: inactive; TLR4 MyD88 comp: inactive

Results for CCCCn1c(N2CCC(Cc3ccccc3)CC2)nc2c1c(=O)[nH]c(=O)n2C ?
TLR9-MyD88 block: inactive; NOD2-RIPK2 inh: inactive; Beta2AR agonist: inactive; ABHD5-PLIN5 inh: inactive; Exocytosis inh: 88; TLR4 MyD88 comp: inactive; Granule exo CP1: inactive

Results for O=C(NCC1CCCO1)c1cc(S(=O)(=O)Nc2ccc(Br)cc2)ccc1Cl (configuration not stated) ?
TLR9-MyD88 block: inactive; NOD2-RIPK2 inh: inactive; Beta2AR agonist: inactive; ABHD5-PLIN5 inh: inactive; Exocytosis inh: 83; TLR4 MyD88 comp: inactive; Granule exo CP1: inactive

How did Cn1c(=O)c2c(nc(N3CCN(Cc4ccccc4)CC3)n2CCCc2ccccc2)n(C)c1=O do in these assays?
TLR9-MyD88 block: inactive; NOD2-RIPK2 inh: inactive; Beta2AR agonist: inactive; ABHD5-PLIN5 inh: inactive; Exocytosis inh: inactive; TLR4 MyD88 comp: inactive

What do the screens show for `CCc1ccccc1NC(=O)CNC(=O)c1ccc(-n2cncn2)c([N+](=O)[O-])c1`?
TLR9-MyD88 block: inactive; NOD2-RIPK2 inh: inactive; Beta2AR agonist: inactive; ABHD5-PLIN5 inh: inactive; Exocytosis inh: 66; Granule exo CP1: inactive

Results for CCOC(=O)C1=C(C)Nc2sc(C(=O)c3ccc(F)cc3)c(N)c2C1c1ccc(C(=O)OC)cc1 (configuration not stated) ?
TLR9-MyD88 block: inactive; NOD2-RIPK2 inh: inactive; Beta2AR agonist: inactive; ABHD5-PLIN5 inh: inactive; Exocytosis inh: inactive; TLR4 MyD88 comp: inactive

How did COc1ccc(OC)c(CN2CCC(Cc3ccccc3)CC2)c1 do in these assays?
TLR9-MyD88 block: inactive; NOD2-RIPK2 inh: inactive; Beta2AR agonist: inactive; ABHD5-PLIN5 inh: inactive; Exocytosis inh: 60; Granule exo CP1: inactive

Results for CCOC(=O)c1c(CN2CCN(C)CC2)n(-c2ccccc2)c2cc(Br)c(O)cc12 ?
TLR9-MyD88 block: inactive; NOD2-RIPK2 inh: inactive; Beta2AR agonist: inactive; ABHD5-PLIN5 inh: inactive; Exocytosis inh: 59.0; Granule exo CP1: inactive

What do the screens show for `CC(C)c1cc(Cn2c3ccccc3c(=O)n2C(C)C)on1`?
NOD2-RIPK2 inh: inactive; ABHD5-PLIN5 inh: inactive; Exocytosis inh: inactive

Results for CC(Nc1nc(-c2cccnc2)nc2ccccc12)c1ccc(F)cc1 (configuration not stated) ?
TLR9-MyD88 block: inactive; NOD2-RIPK2 inh: inactive; Beta2AR agonist: inactive; ABHD5-PLIN5 inh: inactive; Exocytosis inh: 65; Granule exo CP1: inactive

How did O=C1CCC(/C=C/c2ccccc2)=NN1Cc1ccc(Cl)c(Cl)c1 do in these assays?
TLR9-MyD88 block: inactive; NOD2-RIPK2 inh: inactive; Beta2AR agonist: inactive; ABHD5-PLIN5 inh: inactive; Exocytosis inh: inactive; TLR4 MyD88 comp: inactive

What do the screens show for `CCCCSCCCNC(=O)c1ccc(CS(=O)(=O)c2ccccc2OC)o1`?
TLR9-MyD88 block: inactive; NOD2-RIPK2 inh: inactive; Beta2AR agonist: inactive; ABHD5-PLIN5 inh: inactive; Exocytosis inh: 94; Granule exo CP1: inactive

Results for Cc1ccc(NC(=O)CN(C)CC(=O)Nc2ccc(N3CCOCC3)cc2)cc1F ?
TLR9-MyD88 block: inactive; NOD2-RIPK2 inh: inactive; Beta2AR agonist: inactive; ABHD5-PLIN5 inh: inactive; Exocytosis inh: 98.6; TLR4 MyD88 comp: inactive; Granule exo CP1: inactive

What do the screens show for `CN(CC(=O)Nc1ccccc1Cl)C(=O)COC(=O)c1ccc([N+](=O)[O-])cc1Cl`?
TLR9-MyD88 block: inactive; NOD2-RIPK2 inh: inactive; Beta2AR agonist: inactive; ABHD5-PLIN5 inh: inactive; Exocytosis inh: inactive

Results for COC1=CC(=O)OC(c2cccc(C#N)c2)C1 (configuration not stated) ?
NOD2-RIPK2 inh: inactive; ABHD5-PLIN5 inh: inactive; Exocytosis inh: inactive

How did Cc1ccc2sc(N(CCN(C)C)C(=O)c3ccc4ccccc4c3)nc2c1C do in these assays?
TLR9-MyD88 block: inactive; NOD2-RIPK2 inh: inactive; Beta2AR agonist: inactive; ABHD5-PLIN5 inh: inactive; Exocytosis inh: inactive

How did CCOC(=O)[C@@H]1[C@H]2COc3ccccc3[C@@H]2N2C(=O)N(c3ccc(Cl)cc3)C(=O)[C@@]12C do in these assays?
TLR9-MyD88 block: inactive; NOD2-RIPK2 inh: inactive; Beta2AR agonist: inactive; ABHD5-PLIN5 inh: inactive; Exocytosis inh: 116.0; Granule exo CP1: inactive

Results for O=c1cc(C(F)(F)F)[nH]c2ccc(C(F)(F)F)cc12 ?
TLR9-MyD88 block: inactive; NOD2-RIPK2 inh: inactive; Beta2AR agonist: inactive; ABHD5-PLIN5 inh: inactive; Exocytosis inh: inactive

Results for CCCS(=O)(=O)NC(=O)C1(C)CCN(C(=O)c2cc(F)ccc2C)C1 (configuration not stated) ?
NOD2-RIPK2 inh: inactive; ABHD5-PLIN5 inh: inactive; Exocytosis inh: inactive

How did CCSc1nc2c(c(=O)[nH]c(=O)n2C)n1CC(O)COc1ccccc1 (configuration not stated) do in these assays?
TLR9-MyD88 block: inactive; NOD2-RIPK2 inh: inactive; Beta2AR agonist: inactive; ABHD5-PLIN5 inh: inactive; Exocytosis inh: 87.1; TLR4 MyD88 comp: inactive; Granule exo CP1: inactive
